In PubChem BioAssay one finds composite z-score data, which are given here for 26 compounds.

Each structure is given as a SMILES string.

The nature of one assay: COS7 lysate on small-molecule microarray, probe aHis, 635 nm (AID 1123).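 Note: z-score combines 667nm fluorescence intensity with signal-to-noise per printed compound spot.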 Conditions: COS7 cell lysate, fluorescence, higher = more signal.
`COCCOC(=O)N1C(=O)[C@@]2(c3cc(C#CCCO)ccc31)[C@H](c1ccc(O)cc1)N1[C@H](c3ccccc3)[C@H](c3ccccc3)OC(=O)[C@H]1[C@@H]2C(=O)Nc1nc2ccccc2s1` gave a composite z-score of 0.372.

In turn, `COc1cc2c(cc1OC)CN(C(=O)[C@@H]1[C@H]3C(=O)O[C@H](c4ccccc4)[C@H](c4ccccc4)N3[C@H](c3ccccc3OCCO)[C@@]13C(=O)Nc1ccccc13)CC2` showed a composite z-score of 0.938.

On to `COc1ccc([Si](C)(C)[C@H]2[C@H](CCO)O[C@@]3(C(=O)N(Cc4ccc(N5CCCCC5=O)cc4)c4ccccc43)[C@@H]2C)cc1`, for which the composite z-score was found to be 1.79.

As for `CCCCO[C@H]1C[C@H]2C(Br)=C[C@@]1(CO)C(=O)[C@]21CO1`, the composite z-score worked out at 0.124.

Compound `CCOC(=O)C[C@H]1[C@H](OC(=O)c2ccccc2-c2ccccc2)[C@@H](NC(=O)C2CCCCC2)c2cc(OCCCO)ccc2N1C(=O)c1ccccc1` displayed a composite z-score of 0.68.

For the compound `CO[C@H]1COC(=O)[C@H](C)NC(=O)CC=C[C@@H](C)[C@H](NS(=O)(=O)c2ccc(C)cc2)COC(=O)[C@@H](OCc2ccccc2)C=C[C@@H]1C`, the composite z-score was -0.959.

`CC(C)CNC(=O)[C@@]1(C)c2ccccc2C(=O)N(Cc2ccc(OC(F)(F)F)cc2)[C@H]1c1ccc(CO)cc1` came in with a composite z-score of 1.17.

On to `CC(C)C[C@@H]1NC(=O)[C@H]2C[C@@H](C(=O)NCCCCCC[N+](C)(C)C)[C@@H](c3ccc(O)cc3)N2C1=O`, for which the composite z-score came out at 0.439.

In turn, `C=CC[C@@]1(C(=O)NCC(O)CO)N=C(c2ccc(OCCCO)cc2)O[C@@H]1c1ccccc1CN=[N+]=[N-]` (stereo partly specified) displayed a composite z-score of 2.98.

Another assay can be described thus: probe aLAP1 signal on lysate-treated microarray – cell lysate, small-molecule microarray, COS7 lysate, primary screen (AID 1124).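 Note: lysate comes from COS7 cells expressing LAP1 and is applied at 0.3 µg/mL; score merges spot fluorescence near 667 nm with signal-to-noise over triplicate slides.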 Conditions: probe aLAP1, fluorescence, higher = more signal.
Turning to `COCCOC(=O)N1C(=O)[C@@]2(c3cc(C#CC4(O)CCCCCC4)ccc31)[C@H](C(=O)N1CCCCCCC1)[C@H]1C(=O)O[C@H](c3ccccc3)[C@H](c3ccccc3)N1[C@@H]2c1ccc(O)cc1`, the composite z-score was -0.139.

In turn, `C=CCC(OC(C)=O)[C@@H]1[C@@H](N(Cc2cc3ccccc3o2)C(=O)Cc2ccc(F)cc2)c2cc(OCCCO)ccc2N1C(=O)c1ccc(-c2ccccc2)cc1` (stereo partly specified) displayed a composite z-score of -0.546.

Compound `O=C(CS)NCCCCCNC(=O)[C@H]1C[C@H]2C(=O)N[C@@H](Cc3ccccc3)C(=O)N2[C@H]1c1ccc(O)cc1` displayed a composite z-score of 0.393.

For `CO[C@H]1COC(=O)CC=C[C@@H](C)COC(=O)[C@@H](C)NC(=O)CC=C[C@@H]1C`, the composite z-score was -0.495.

`CCC(=O)[C@]12O[C@@]3([C@@H]4C(=O)OCC[C@@H]41)N(Cc1ccccc1)C(C)=C(C(=O)OC)[C@@H](c1ccccc1)N3C2=O` showed a composite z-score of -0.242.

`C[C@]1(C(=O)NCCN2CCOCC2)c2ccccc2C(=O)N(Cc2ccccc2)[C@H]1c1ccc(CO)cc1` displayed a composite z-score of 0.389.

`CC[C@H]1C2=C3C(CC[C@H]4C(OC)OC[C@](C)([C@@H]34)N(C(=O)OC(C)(C)C)C2)C(CO)C1CO` (stereo partly specified) gave a composite z-score of 0.903.

With `O=C1c2ccccc2[C@@]2(Cc3ccccc3N(CC(F)(F)F)C2=O)[C@H](c2ccc(CO)cc2)N1C1CCCCC1`, the composite z-score is 0.48.

In turn, `C=C(C(=O)CC[C@H](OC(=O)c1ccccc1-c1ccccc1C(=O)O)c1ccc(CO)o1)C(C)C` displayed a composite z-score of 1.47.

Consider `CC1=C([C@H](O)CCc2ccccc2)[C@H](CO)[C@@H]2C(=O)N(Cc3ccccc3)C(=O)[C@@H]2C1`, for which the composite z-score was -0.222.

Consider `O=C1O[C@H](c2ccccc2)[C@H](c2ccccc2)N2[C@H]1[C@@H](C(=O)NC[C@H](O)c1ccccc1)[C@]1(C(=O)Nc3ccc(C#CC4=CCCCC4)cc31)[C@H]2c1ccc(OCCO)cc1`, for which the composite z-score turned out to be 0.402.

Consider `COc1cc(Cc2cc3c(c(CCc4ccccc4)n2)[Si](C(C)C)(C(C)C)OC3)cc(OC)c1OC`, for which the composite z-score is -0.0868.

Turning to `CO[C@H]1O[C@H](CO)[C@@H](OC(=O)CCc2ccccc2)[C@@H]2OC(=O)[C@H](Cc3cccc(Br)c3)C/C=C/C[C@@H](Cc3cccc(Br)c3)C(=O)O[C@@H]12`, the composite z-score was 0.0054.

`Cc1ccc(S[C@]2(C(=O)NCCCN(C)C)CC(=O)N(C3CCCCC3)[C@@H]2c2ccc(CO)cc2I)cc1` yielded a composite z-score of 0.379.

With `COC(=O)[C@@]1(Cc2ccccc2CN=[N+]=[N-])N=C(c2ccc(OCCCO)cc2)O[C@H]1c1ccccc1N=[N+]=[N-]`, the composite z-score is -0.507.

Consider `CO[C@@H]1COC(=O)[C@H](C)NC(=O)CC=C[C@@H](C)[C@H](OC)COC(=O)[C@H](C)NC(=O)CC=C[C@H]1C`, for which the composite z-score came out at 0.0381.

The compound `COCCOC(=O)N1C(=O)[C@@]2(c3cc(C#CCNC(N)=O)ccc31)[C@H](c1ccc(OCCO)cc1)N1[C@H](c3ccccc3)[C@H](c3ccccc3)OC(=O)[C@H]1[C@@H]2C(=O)Nc1nc2ccccc2s1` gave a composite z-score of 0.338.
